Active and inactive are the calls of the source.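 The calls were made as follows: active = mean tau seeding fluorescence area under 1% of vehicle, meaning inhibition above a set limit; inactive = the rest.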
The compounds below were run against Microtubule-associated protein tau (Homo sapiens) (UniProt P10636) (assay: inhibitors of seeded tau aggregation, primary screen, biochemical, seed amplification, ThT fluorescence (AID 2061166)). Settings: Recombinant tau seeded by AD brain, ThT fluorescence AUC; at 100 µM; stronger effect = higher value.
Microtubule-associated protein tau (Homo sapiens), sequence (P10636 whole entry, looked up): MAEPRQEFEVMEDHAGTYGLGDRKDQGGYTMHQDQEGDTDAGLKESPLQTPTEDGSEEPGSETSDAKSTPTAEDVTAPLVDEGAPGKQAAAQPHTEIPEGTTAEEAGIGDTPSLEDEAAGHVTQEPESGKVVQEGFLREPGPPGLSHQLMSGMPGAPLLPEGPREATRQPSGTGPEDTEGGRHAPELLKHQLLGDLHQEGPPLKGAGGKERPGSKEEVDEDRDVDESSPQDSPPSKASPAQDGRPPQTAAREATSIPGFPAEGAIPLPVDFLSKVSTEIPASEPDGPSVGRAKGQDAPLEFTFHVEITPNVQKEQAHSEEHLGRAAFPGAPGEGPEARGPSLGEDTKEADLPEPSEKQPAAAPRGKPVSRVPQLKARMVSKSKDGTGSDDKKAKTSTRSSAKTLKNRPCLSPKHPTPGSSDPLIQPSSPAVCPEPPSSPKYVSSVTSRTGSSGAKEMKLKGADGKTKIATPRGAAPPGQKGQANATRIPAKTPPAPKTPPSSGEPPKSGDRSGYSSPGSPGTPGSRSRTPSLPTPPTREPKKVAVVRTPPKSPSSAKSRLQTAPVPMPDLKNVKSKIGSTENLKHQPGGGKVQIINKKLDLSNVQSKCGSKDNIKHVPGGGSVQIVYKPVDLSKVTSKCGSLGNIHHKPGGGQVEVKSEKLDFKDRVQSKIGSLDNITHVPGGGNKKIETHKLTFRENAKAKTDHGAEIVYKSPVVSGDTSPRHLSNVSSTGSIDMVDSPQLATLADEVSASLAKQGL

| Structure (SMILES) | inhibition |
| --- | --- |
| Nc1c(N=Nc2ccc(-c3ccc(N=Nc4cc(S(=O)(=O)O)c5ccccc5c4N)cc3)cc2)cc(S(=O)(=O)O)c2ccccc12 | 100% (active) |
| CCCCN1CCCCC1C(=O)Nc1c(C)cccc1C (stereo not drawn) | 7.03% (inactive) |
| Cc1ccc2c(c1)c1c(n2CCc2ccc(C)nc2)CCN(C)C1 | -29.9% (inactive) |
| CCCCCCCCc1ccc(CCC(N)(CO)CO)cc1 | 59.3% (inactive) |
| CN(C)CCc1c[nH]c2ccc(Cn3cncn3)cc12 | -4.86% (inactive) |
| COC1CC2CCC(C)C(O)(O2)C(=O)C(=O)N2CCCCC2C(=O)OC(C(C)CC2CCC(OCCO)C(OC)C2)CC(=O)C(C)/C=C(\C)C(O)C(OC)C(=O)C(C)CC(C)/C=C/C=C/C=C/1C (stereo not drawn) | 19.2% (inactive) |
| CS(=O)(=O)OCCCCOS(C)(=O)=O | -40% (inactive) |
| COc1cc(C(C)=O)ccc1OCCCN1CCC(c2noc3cc(F)ccc23)CC1 | -61.2% (inactive) |
| Clc1cccc(Cl)c1NC1=NCCN1 | -11.7% (inactive) |
| Cc1ccc(C(=O)c2cc(O)c(O)c([N+](=O)[O-])c2)cc1 | 77.7% (inactive) |
| COc1ccc(Cc2cnc(N)nc2N)cc1OC | 37.1% (inactive) |
| CC(=O)NC(CS)C(=O)O (stereo not drawn) | 5.01% (inactive) |
| CC(C)(Sc1cc(C(C)(C)C)c(O)c(C(C)(C)C)c1)Sc1cc(C(C)(C)C)c(O)c(C(C)(C)C)c1 | 23% (inactive) |
| O=C(CCCCCCC(=O)Nc1ccccc1)NO | -65.2% (inactive) |
| CC1CCC2(OC1)OC1CC3C4CC=C5CC(O)CC(O)C5(C)C4CCC3(C)C1C2C (stereo not drawn) | 13.9% (inactive) |
| O=C1C=C(NC(Cc2c[nH]c3ccccc23)C(=O)O)C(=O)c2ccccc21 (stereo not drawn) | 52.4% (inactive) |
| CNc1ccc2nc3ccc(=[N+](C)C)cc-3sc2c1 | 100% (active) |

| Structure (SMILES) | inhibition |
| --- | --- |
| CCCOC(C(=O)OC1CCN(C)CC1)(c1ccccc1)c1ccccc1 | 26.4% (inactive) |
| C#CCC(Cc1cnc2nc(N)nc(N)c2n1)c1ccc(C(=O)NC(CCC(=O)O)C(=O)O)cc1 (stereo not drawn) | -3.35% (inactive) |
| CC12CC3CC(C)(C1)CC(N)(C3)C2 | 10.2% (inactive) |
| O=C(O)c1cc(-c2ccccc2)nc2ccccc12 | 3.74% (inactive) |
| COC1CC2CCC(C)C(O)(O2)C(=O)C(=O)N2CCCCC2C(=O)OC(C(C)CC2CCC(O)C(OC)C2)CC(=O)C(C)/C=C(\C)C(O)C(OC)C(=O)C(C)CC(C)/C=C/C=C/C=C/1C (stereo not drawn) | 14% (inactive) |
| Cc1ccc(C(C)C)cc1O | 10.5% (inactive) |
| COC(=O)C1=COC(OC2OC(CO)C(O)C(O)C2O)C2C1CC(O)C2C (stereo not drawn) | -52.1% (inactive) |
| Cc1ccc(Nc2c(F)cccc2Cl)c(CC(=O)O)c1 | 11.4% (inactive) |
| OCCOCCN1CCN(C2=Nc3ccccc3Sc3ccccc32)CC1 | 22.2% (inactive) |
| C#CC1(O)CCC2C3CCC4=Cc5oncc5CC4(C)C3CCC21C (stereo not drawn) | 45.1% (inactive) |
| CCC1(O)C(=O)OCc2c1cc1n(c2=O)Cc2cc3c(CN(C)C)c(O)ccc3nc2-1 (stereo not drawn) | 91.5% (inactive) |
| O=C(CCCN1CCC(O)(c2ccc(Cl)cc2)CC1)c1ccc(F)cc1 | -16.8% (inactive) |
| CCOc1nc2cccc(C(=O)O)c2n1Cc1ccc(-c2ccccc2-c2nn[nH]n2)cc1 | 36.2% (inactive) |
| CN=c1ccc2nc3ccc(N)cc3sc-2c1 | 100% (active) |
| C#Cc1cccc(Nc2ncnc3cc(OCCOC)c(OCCOC)cc23)c1 | -11.4% (inactive) |
| C[N+](C)=c1ccc2nc3ccc(N)cc3sc-2c1 | 100% (active) |
